Laboratory results as given in PubChem BioAssay AID2685 (National Center for Advancing Translational Sciences (NCATS), 2010).
Several values for one entry are separate records, joined by “and”; a condition that tells them apart may be missing. Equal values may be shown once. In all, about 320,000 compounds went through this assay and about 2,100 (0.66%) were called active. About 53% were inconclusive and are not listed. The sample holds actives, similar compounds and a random draw of the others, so the mix is not that of the screen. Calls come from the whole dose curve; as a rule, active = well fitted inhibition curve with a large enough effect in the signal ratio, with a control signal flat (not every such curve was filed as active); inconclusive = small, poorly fitted or top-dose-only effect, or effect the other way, or a change in a side signal; inactive = flat fitted curve, though single readings scatter; the % refers to the signal ratio.

test: qHTS Assay for Lipid Storage Modulators in Drosophila S3 Cells; conditions: BODIPY lipid droplet fluorescence, 18-24 h, cells fed with added oleic acid; cell number change: measured here: cell count max response; series mostly up to 46.1 µM;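 for cell number change: cells counted by Cell Tracker Red CMTPX staining in the red channel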
How it was run: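 Drosophila S3 cells loaded with oleic acid (400 uM, as added) and compounds at several concentrations; lipid droplets imaged by 488-nm laser-scanning cytometry, 500–530 nm intensity and object ratio to cell channel. Percent activity normalized to 20 uM Triacsin C.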
Potency is the fitted concentration of half-maximal effect.

Structure (SMILES) | Potency | cell number change
COc1ccccc1NS(=O)(=O)c1cccc(C(=O)NCC2(N(C)C)CCCCC2)c1 | inactive | 16.3%
CCOC(=O)c1ccc(-c2ccc(/C=N/NC(=O)Cc3nnc(N)s3)o2)cc1 | inactive | -10.3%
CC(=O)/C(=N/Nc1ccc(Br)cc1)Sc1cccc2cccnc12 | inactive | -2.71%
O=C(CSc1nnc(NC(=O)c2ccccc2)s1)NC1CCCC1 | inactive | -5.42%
O=c1oc(-c2cccs2)nc2scc(-c3cccs3)c12 | 14.6 µM (active) | -10.7%
COc1ccc(OCCCCOc2ccccc2Cl)cc1 | inactive | 0.395%
COc1cc2[nH]c(=O)n(Cc3ccc(C(=O)NC4CCCC4)cc3)c(=O)c2cc1OC | inactive | –
O=C(O)CCC(=O)Nc1nnc(C(F)(F)F)s1 | 29.1 µM (active) | -2.24%
Cc1cc(C)cc(NC(=O)CN2CCN(c3ccccn3)CC2)c1 | 16.4 µM (active) | -2.33%
CCOC(=O)C1CCN(S(=O)(=O)c2ccc(OC)c(OC)c2)CC1 | inactive | –
CCCN1C(=O)c2ccc(C(=O)NC3=NCCS3)cc2C1=O | inactive | –
Nc1c(Cl)cc(C2=NCCn3nc4cc([N+](=O)[O-])ccc4c32)cc1Cl | 5.17 µM (active) | 13.3%
Cc1ccccc1C(=O)c1cccn1CC(=O)NCC(C)c1ccccc1 (stereo unspecified) | inactive | -7.34%
Cc1cccc(CNC(=O)c2cc(S(=O)(=O)N3CCOCC3)cn2C)c1 | inactive | 14.6%
O=C(CCCN1C(=O)/C(=C/c2cccs2)SC1=S)NNC(=O)c1ccncc1 | inactive | 21%
O=C(Cc1cccc(NC(=O)C2CCN(C(=O)CCc3ccccc3)CC2)c1)Nc1cccc(C(=O)N2CCCC2)c1 | inactive | -25.9%
O=C(NC1CCSC1=O)c1ccc(Oc2cccc(C(F)(F)F)c2)nc1 (stereo unspecified) | inactive | -7.23%
Cc1ccc(CSc2nc3ccccc3c(=O)n2C)cc1 | 16.4 µM (active) | 10.9%
Cc1sc2ncnc(NCc3ccccc3)c2c1C | inactive | –
CCCCn1c(=O)[nH]c(=O)c2c1nc(Cn1ncc(Cl)c(Cl)c1=O)n2CCC | 9.2 µM (active) | -17.5%
Cc1cc(C)c(OCCCCCNCCO)c(C)c1 | 25.9 µM (active) | -17.5%
Cc1ccc(S(=O)(=O)N2CCC(C(=O)Nc3ccccc3N3CCCC3)CC2)cc1 | inactive | –
COc1ccc(Nc2c3c(nc4ccc(C)cc24)CCC3)cc1 | 20.6 µM (active) | 0.901%
Cc1onc(-c2ccccc2Cl)c1C(=O)Nc1ccccc1 | inactive | 6.9%

Structure (SMILES) | Potency | cell number change
COc1ccc(S(=O)(=O)N(C)c2ccc(C(=O)N3CCCC3)cc2)cc1OC | 0.326 µM (active) | -7.14%
COc1cccc(N2C(=NC(=O)CCc3ccccc3)SC3CS(=O)(=O)CC32)c1 (stereo unspecified) | inactive | -7.96%
COc1cccc(NC(=O)Cn2c3ccccc3c3nc4n(c(=O)c32)CCCS4)c1 | inactive | –
Cc1ccc(-n2c(C)cc(C(=O)COC(=O)c3ccc[nH]c3=O)c2C)cc1C | inactive | -2.22%
CC12CCC(c3c(C(=O)O)nn(-c4ccc(F)cc4)c31)C2(C)C (stereo unspecified) | 16.4 µM (active) | -9.61%
COc1ccccc1-n1cnnc1SCC(=O)N1CCN(C(=O)c2ccco2)CC1 | inactive | 21.6%
CC(=O)OCC1=C(C(=O)O)N2C(=O)C(NC(=O)c3ccc(COc4ccc(Cl)cc4)o3)C2SC1 (stereo unspecified) | inactive | 12.1%
COc1ccc(C(=O)NC(C)C2CC3CCC2C3)c(OC)c1 (stereo unspecified) | inactive | 14.1%
Cc1c(C(=O)N(Cc2ccc(Cl)cc2)C2CCS(=O)(=O)C2)oc2ccccc12 (stereo unspecified) | 9.2 µM (active) | -19.8%
Nc1nonc1C(=O)N/N=C/c1ccc(Br)o1 | inactive | 5.25%
CC(=C1C(=O)c2ccccc2C1=O)N1CCN(Cc2ccccc2)CC1 | inactive | 11.8%
Nc1nc(/C=C/c2cccnc2)nc(-c2ccccc2O)n1 | inactive | -9.25%
CCCCCn1cnnc1SCC(=O)c1ccc2c(c1)OCO2 | inactive | -4.15%
Cc1cccc(NC(=O)NNC(=O)c2ccc(C)c([N+](=O)[O-])c2)c1 | inactive | 11.9%
Cc1ccc(C(=O)CCC(=O)OCC(=O)N(CC(C)C)c2c(N)n(Cc3ccccc3)c(=O)[nH]c2=O)cc1 | inactive | 20.5%
O/N=C1\CCC\C1=C/c1ccco1 | inactive | 0.139%
COCCNC(=O)CCCn1c(=O)c2cc(OC)c(OC)cc2n(CC(=O)c2ccc(Cl)cc2)c1=O | inactive | -4.78%
C/C(=N\NC(=O)c1ccc(C)cc1)c1c(C)[nH]n(-c2ccccc2)c1=O | 9.2 µM (active) | -9.89%
CC(C)(C)n1ncc2c(=O)n(Cc3c(F)cccc3Cl)cnc21 | inactive | 4.75%
CC(C)(C)C(=O)Nc1ccc(C(=O)N/N=C/c2ccccc2OC(=O)c2ccc(Cl)cc2)cc1 | inactive | -1.11%
CCc1nn(CCCC(=O)NCc2ccco2)c(=O)c2cc3occc3n12 | inactive | -6.49%
Cc1[nH]c2ccccc2c1/C=N/NC(=O)C1CC1(c1ccccc1)c1ccccc1 (stereo unspecified) | inactive | -28.5%
CC1CCN(C(=O)C2CCCN(c3ncnc4c3nc3n4CCCCC3)C2)CC1 (stereo unspecified) | inactive | -11.2%
CN(C)S(=O)(=O)c1ccc2c(c1)Cc1cc(S(=O)(=O)N(C)C)ccc1-2 | inactive | 7.91%

Structure (SMILES) | Potency | cell number change
CCOc1ccc(N(CC(=O)NC2CCCCCC2)S(=O)(=O)c2ccccc2)cc1 | inactive | 24.3%
CCOC(=O)N1CCN(CC(O)COc2ccc3c(c2)CCC3)CC1 (stereo unspecified) | inactive | -3.83%
O=C(NC1CC2CCCC(C1)N2C(=O)Nc1ccccc1)c1ccncc1 (stereo unspecified) | inactive | 23.5%
CC(C)n1c(N2CCN(C(=O)NCc3ccccc3)CC2)nc2ccccc21 | inactive | -4.04%
Cc1nc(Cl)sc1C(=O)Nc1ccc(C(F)(F)F)cc1 | 1.64 µM (active) | -0.73%
CC12CN3CCN(CC(C3)C1(O)CN1CCCCC1)C2 (stereo unspecified) | inactive | -4.02%
COc1ccc(C(=O)COC(=O)CNC(=O)c2ccc(OC)cc2)cc1 | inactive | –
Cc1ccc2nsnc2c1NC(=O)c1ccc([N+](=O)[O-])o1 | 18.4 µM (active) | 0.87%
Cc1ccc(S(=O)(=O)N2CCc3ccccc3C2CN2C(=O)c3ccccc3C2=O)cc1 (stereo unspecified) | inactive | –
Cc1nc(C)c(-c2csc(Nc3cccc(O)c3)n2)s1 | inactive | -15.3%
Cc1nnc(SCC(=O)N2CCN(S(=O)(=O)c3ccc(Cl)cc3)CC2)n(N)c1=O | inactive | -9.35%
CC(C)Oc1ccc(C(=O)Nc2c3c(nn2C(C)(C)C)CS(=O)(=O)C3)cc1 | inactive | –
CN1CCN(c2ccccc2NC(=O)c2ccc(-c3ccc(Cl)c(Cl)c3)o2)CC1 | inactive | –
COc1ccc(CC(=O)NNC(=O)CSc2nnc(C)n2-c2ccccc2)cc1 | inactive | -9.57%
Cc1nc2sc(C(=O)OCC(=O)N3c4ccccc4CC3C)c(C)c2c(=O)[nH]1 (stereo unspecified) | inactive | 19.4%
Cc1c(CNCCc2ccc(Cl)cc2)c(C(=O)O)c(C)n1Cc1ccccc1 | inactive | –
C[C@H](NC(=O)C1(c2ccccc2)CCN(C(=O)[C@H]2CSCN2C(=O)OC(C)(C)C)CC1)C(=O)O | -15.3% and -9.67% | –
COCCSc1nc(N)c(NC(=O)c2ccco2)c(=O)[nH]1 | inactive | -16.8%
Cc1ccc2nc(SCC(=O)N(C)C3CCS(=O)(=O)C3)[nH]c2c1 (stereo unspecified) | 1.16 µM (active) | 7.53%
CCC1=Nc2ccccc2-c2nnc(SC)nc2O1 | inactive | –
O=C(OC1CCOC1=O)c1cc(-c2cccc(Br)c2)nc2ccccc12 (stereo unspecified) | inactive | 21.7%
CCN1CCN(Cc2ccc(NC(=O)c3ccc(C)c(NC(=O)c4ccc5n[nH]nc5c4)c3)cc2C(F)(F)F)CC1 | inactive | –
CCOc1ccccc1OCCCC(=O)Nc1nc2ccccc2[nH]1 | inactive | –
O=c1[nH]c2ccccc2nc1C(F)(F)F | inactive | 17.1%

Structure (SMILES) | Potency | cell number change
CC(C)CC(NC(=O)C1CCC(=O)N1C(=O)OCc1ccccc1)C(=O)NC(Cc1ccccc1)C(N)=O (stereo unspecified) | inactive | 10.8%
COc1ccc(CN2CCSCC2)cc1C | 23.1 µM (active) | 8.44%
O=C(c1cccc(Cl)c1)N1CCC(N2CCC(C(=O)N3CCOCC3)CC2)CC1 | inactive | -7.23%
CCc1ccccc1NC(=O)CN(c1ccc(OC)cc1OC)S(=O)(=O)c1ccccc1[N+](=O)[O-] | inactive | -4.08%
S=c1[nH]nc(-c2cccnc2)n1/N=C/c1ccco1 | inactive | 1.79%
Cc1ccc(/C=N/N(C)C2=NS(=O)(=O)c3ccccc32)cc1 | inactive | 17.1%
O=S(=O)(/N=C(/Nc1ccccc1F)c1ccccc1)c1ccccc1 | inactive | –
Cc1ccc(-c2c(C(=O)N/N=C/c3cccs3)nnn2-c2nonc2N)cc1 | inactive | -27.4%
COc1ccc(C(=O)NN)cc1 | inactive | 15%
O=C(Cn1ccc(C(F)(F)F)n1)N/N=C/c1ccc2c(c1)OCO2 | inactive | 4.92%
CSc1nsc(SCC(=O)Nc2ccc(Cl)c(C(=O)O)c2)n1 | 1.46 µM (active) | 6.94%
CC1OC2(OC1C)C(=O)Nc1ccccc12 (stereo unspecified) | inactive | –
Cc1cc(C)c(NC(=O)CN2C(=O)CC(C)S(=O)(=O)c3ccccc32)c(C)c1 (stereo unspecified) | inactive | 13.7%
NC(=O)c1cc(S(=O)(=O)N2CCN(c3cccc(Cl)c3)CC2)cs1 | inactive | 14.3%
Cc1ccc(NC(=O)CN(C)S(=O)(=O)c2ccc3c(c2)n(C)c(=O)c(=O)n3C)c(C)c1 | inactive | 25.1%
CC(C(=O)NC1CCCC1)N(C(=O)Cn1nnc(-c2ccc(F)cc2)n1)c1ccccc1F (stereo unspecified) | inactive | -1.32%
CCc1ccc(CNC(=O)CCCn2c(=O)c3cccn3c3cccnc32)cc1 | inactive | –
O=C1CC(NS(=O)(=O)c2cc(F)ccc2F)CN1c1ccc2c(c1)OCCO2 (stereo unspecified) | inactive | –
Cc1ccc(S(=O)(=O)N2CCC(C(=O)NCCc3ccccc3)CC2)cc1 | 23.1 µM (active) | -12.9%
Cc1ccc(/C=C2\Oc3cc(OC(=O)N4CCOCC4)ccc3C2=O)cc1 | inactive | 0.311%
N#Cc1c(Cl)nc(SCc2ccccc2)nc1-c1ccccc1 | inactive | -2.68%
Cc1onc(-c2ccccc2)c1C(=O)Nc1ccncc1 | inactive | 12.5%
CCOC(=O)N1CCc2c(sc3nc(SC(C)C)n(N)c(=O)c23)C1 | inactive | -1.6%
